According to PubChem BioAssay (NCI):
About 83,000 compounds went through this panel and 20% of them were active in at least one assay; those are over-represented in the sample as a whole.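 Cells were grown in 96-well plates and exposed to the test compound at a single concentration for 48 hours; results are reported as percent growth, with values below 10 considered active.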 Activity calls are given as the source filed them.

Tested on: NCI-H460 lung
Experiment: NCI-60 one-dose screen, 48 h (100 = growth as untreated, 0 = no growth, -100 = all killed)
Details: 10 µM unless noted

| Structure (SMILES) | growth |
| --- | --- |
| O=C1Nc2ccccc2C1(c1c[nH]c2ccccc12)c1c[nH]c2ccccc12 | 70.6% (inactive) |
| Cc1cc(Nc2ccc(C(=O)N3CCCC3)cc2)nc(NCCCNc2ccnc3cc(Cl)ccc23)n1 | 59.4% (inactive) |
| NC1(CO)COC(c2ccccc2)OC1 (stereo not drawn) | 108% (inactive) |
| O=C(CCCCCNC(=O)c1cc(=O)c(O)co1)Nc1ccccc1 | 111% (inactive) |
| O=S(=O)(NCCNc1nccc(-c2c(-c3cccc(O)c3)nc3occn23)n1)c1ccc(Br)cc1 | 31.2% (inactive) |
| C/C(=N\O)c1ccc(NC(=O)CSc2nnc(-c3cc(-c4ccc(S(N)(=O)=O)cc4)nc4ccccc34)n2-c2ccccc2)cc1 | 67.2% (inactive) |

Tested on: HOP-92 NSCLC
Experiment: as above
Details: 10 µM unless noted

| Structure (SMILES) | growth |
| --- | --- |
| COc1ccc2c(c1)c(-c1nc(-c3c[nH]c4ncccc34)cs1)cn2CCO | 48.6% (inactive) |
| O=C(NNC(=O)c1ccc(NC(=O)c2ccccn2)cc1)Nc1ccc2ccccc2c1 | 108% (inactive) |
| COc1ccc(/C=C/C(=O)c2cc(OC)c(OC)c(OC)c2)cc1OCC(=O)Nc1nc2ccc(OC(F)(F)F)cc2s1 | 54.9% (inactive) |
| O=C(CN1CCCCCC1)Nc1nc2ccc(NCc3ccc(Cl)cc3)cc2s1 | 90.9% (inactive) |
| CCCCCCCCCCCCCCCCCCOc1ccccc1CC(=O)NCC[N+]1(C)CCCCC1 | 19.9% (inactive) |
| COc1cc(-c2nc3sccn3c2-c2ccnc(NCCNS(=O)(=O)c3ccc(Cl)cc3)n2)ccc1F | 78.8% (inactive) |
| S=c1nc2oc(-c3ccccc3)c(-c3ccccc3)c2c(/N=C\c2ccco2)[nH]1 | 92.4% (inactive) |
| O=C1Nc2ccccc2/C1=C\c1c[nH]c2ccc(Br)cc12 | 64.6% (inactive) |
| COc1ccc(Nc2ncccc2/C=C/C(=O)c2cc(OC)c(OC)c(OC)c2)cc1 | -33.8% (active) |
| COc1cc(OC)c(/C=C/C(=O)c2c(O)cc(OC)c(C3CCN(C)CC3)c2OC)c(OC)c1 | -12.2% (active) |
| N#Cc1c(-c2ccccc2)nc(SCc2nnc(-c3ccc(Cl)cc3)o2)[nH]c1=O | 78.8% (inactive) |
| CC(=O)ON1CCCC(P(=O)(OCCSC(=O)C(C)(C)C)OCCSC(=O)C(C)(C)C)C1=O (stereo not drawn) | 29.4% (inactive) |
| COc1cccc(CCNc2ncnc3c2ncn3Cc2nnc3c4ccccc4c(Cl)nn23)c1 | 42.7% (inactive) |
| O=C(CN1CCN(c2cc3c(cc2F)c(=O)c(C(=O)O)cn3C2CC2)CC1)N/N=C/c1ccco1 | 87.9% (inactive) |
| COc1ccc(C2=CC(c3cc(OC)c(OC)c(OC)c3)n3ncnc3N2)cc1 (stereo not drawn) | 27% (inactive) |
| O=C(CI)NC(=O)NC(=O)NCc1ccccc1 | -17.4% (active) |
| CC[C@]12C=CCN3CC[C@@]4(c5ccc(OC)cc5N(C)[C@H]4[C@@](O)(C(=O)OC)[C@@H]1OC(=O)CCC[P+](c1ccccc1)(c1ccccc1)c1ccccc1)[C@@H]32 | -40% (active) |
| CC1CCN(C(=S)SCC(=O)NC(=O)c2ccccc2)CC1 | 107% (inactive) |
| C=C1C(=O)O[C@H]2[C@H]1CC/C(COC(=O)c1cc3cc(Cl)ccc3[nH]1)=C\CC[C@@]1(C)O[C@@H]21 | -80.3% (active) |
| COC(=O)/C=C1/SC(=Nc2ccc([N+](=O)[O-])cc2)N(CCc2c[nH]c3ccc(O)cc23)C1=O | 27.3% (inactive) |
| COc1ccc(CCN(CC(=O)N(CC(N)=O)C2CCC[C@@H]2OCc2ccccc2)C(=O)CN(C(=O)CN(CCc2ccc(Cl)cc2)C(=O)CN(C(=O)CN(C)Cc2ccccc2F)[C@H](C)C2CCCCC2)[C@H](C)C2CCCCC2)cc1OC (stereo partly drawn) | 10.3% (inactive) |
| CC(=O)OC[C@]12CC[C@@H]([C@@H](C)c3nnc(-c4ccncc4)o3)[C@@H]1[C@H]1CC[C@@H]3[C@@]4(C)CC[C@H](OC(C)=O)C(C)(C)[C@@H]4CC[C@@]3(C)[C@]1(C)CC2 | 66.1% (inactive) |
| COc1ccc(/C(C)=C(/c2ccc(OCCCN(C)C)cc2)c2ccc(OC(=O)c3ccccc3)cc2)cc1 | 52.5% (inactive) |
| COc1ccc2nc(Cl)c(/C=C3\CC(c4ccccc4)=NN(c4ccccc4)C3=O)cc2c1 | -20.3% (active) |
| CC(C)(C)c1cc(Cl)c(O)c(CNCCO)c1 | 90.8% (inactive) |
| CCS/C(Nc1ccccc1)=C(\C#N)C(=O)Nc1ccc(OC)cc1 | 44.5% (inactive) |
| COc1ccc(/C=C/c2c(C(=O)/C=C/c3ccccc3)c(C)nc3ccccc23)cc1 | 66.2% (inactive) |
